Test results taken from ChEMBL document CHEMBL1961873, “Compounds: GSK PKIS; Assays: Nanosyn kinase panel” (2012).

How the values were obtained:
[1] = molecular target: T1, Serine/threonine-protein kinase Nek9 (Homo sapiens) (UniProt Q8TD19); conditions: at 1 µM;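 further: each value is a mean percent inhibition of NEK9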
T1 sequence (whole entry): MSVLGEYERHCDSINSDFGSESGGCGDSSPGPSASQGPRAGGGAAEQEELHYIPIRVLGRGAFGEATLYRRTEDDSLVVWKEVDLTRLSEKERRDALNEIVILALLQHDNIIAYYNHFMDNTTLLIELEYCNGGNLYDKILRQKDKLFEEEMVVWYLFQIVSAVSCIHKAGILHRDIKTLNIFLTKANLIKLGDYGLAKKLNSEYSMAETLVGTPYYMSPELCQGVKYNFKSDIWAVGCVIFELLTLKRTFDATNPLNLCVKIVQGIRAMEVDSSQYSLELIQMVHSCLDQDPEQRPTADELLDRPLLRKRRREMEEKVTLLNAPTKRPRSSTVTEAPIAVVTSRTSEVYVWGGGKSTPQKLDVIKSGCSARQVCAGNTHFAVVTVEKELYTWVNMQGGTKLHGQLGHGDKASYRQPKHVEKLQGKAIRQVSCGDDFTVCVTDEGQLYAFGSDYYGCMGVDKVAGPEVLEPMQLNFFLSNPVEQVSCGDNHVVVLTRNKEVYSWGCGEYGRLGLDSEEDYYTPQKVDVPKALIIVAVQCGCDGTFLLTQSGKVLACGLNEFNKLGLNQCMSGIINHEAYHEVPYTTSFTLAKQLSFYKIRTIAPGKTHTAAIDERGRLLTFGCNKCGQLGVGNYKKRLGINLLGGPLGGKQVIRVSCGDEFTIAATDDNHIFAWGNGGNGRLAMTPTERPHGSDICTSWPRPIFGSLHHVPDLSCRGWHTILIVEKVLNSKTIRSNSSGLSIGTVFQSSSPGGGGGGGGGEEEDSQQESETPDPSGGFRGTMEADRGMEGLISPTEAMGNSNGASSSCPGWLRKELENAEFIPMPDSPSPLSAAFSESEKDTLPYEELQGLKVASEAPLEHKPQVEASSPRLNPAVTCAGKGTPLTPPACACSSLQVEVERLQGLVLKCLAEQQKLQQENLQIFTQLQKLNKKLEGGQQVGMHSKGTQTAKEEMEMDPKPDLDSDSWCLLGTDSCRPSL

[2] = molecular target: Serine/threonine-protein kinase PLK1 (Homo sapiens) (UniProt P53350); conditions: at 0.1 µM
Serine/threonine-protein kinase PLK1 (Homo sapiens), sequence (P53350 whole entry): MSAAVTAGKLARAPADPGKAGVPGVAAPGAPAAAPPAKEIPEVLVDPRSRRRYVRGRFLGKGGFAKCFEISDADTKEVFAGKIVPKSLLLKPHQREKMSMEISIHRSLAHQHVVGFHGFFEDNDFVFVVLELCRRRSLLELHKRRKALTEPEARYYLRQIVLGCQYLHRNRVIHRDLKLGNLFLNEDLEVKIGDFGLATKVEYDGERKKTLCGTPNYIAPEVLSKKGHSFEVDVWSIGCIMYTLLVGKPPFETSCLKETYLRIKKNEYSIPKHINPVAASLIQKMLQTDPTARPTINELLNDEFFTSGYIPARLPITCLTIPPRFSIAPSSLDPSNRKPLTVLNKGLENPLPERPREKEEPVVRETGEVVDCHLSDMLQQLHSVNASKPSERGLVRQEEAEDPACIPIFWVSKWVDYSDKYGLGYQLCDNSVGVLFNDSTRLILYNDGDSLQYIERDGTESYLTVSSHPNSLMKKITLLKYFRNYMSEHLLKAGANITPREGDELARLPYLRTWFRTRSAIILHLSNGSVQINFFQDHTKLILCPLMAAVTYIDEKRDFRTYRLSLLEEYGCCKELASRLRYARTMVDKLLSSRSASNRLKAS

[3] = molecular target: Serine/threonine-protein kinase PLK1 (Homo sapiens) (UniProt P53350); conditions: at 1 µM
[4] = molecular target: T2, Dual specificity protein kinase TTK (Homo sapiens) (UniProt P33981); conditions: at 0.1 µM
T2 sequence (whole entry): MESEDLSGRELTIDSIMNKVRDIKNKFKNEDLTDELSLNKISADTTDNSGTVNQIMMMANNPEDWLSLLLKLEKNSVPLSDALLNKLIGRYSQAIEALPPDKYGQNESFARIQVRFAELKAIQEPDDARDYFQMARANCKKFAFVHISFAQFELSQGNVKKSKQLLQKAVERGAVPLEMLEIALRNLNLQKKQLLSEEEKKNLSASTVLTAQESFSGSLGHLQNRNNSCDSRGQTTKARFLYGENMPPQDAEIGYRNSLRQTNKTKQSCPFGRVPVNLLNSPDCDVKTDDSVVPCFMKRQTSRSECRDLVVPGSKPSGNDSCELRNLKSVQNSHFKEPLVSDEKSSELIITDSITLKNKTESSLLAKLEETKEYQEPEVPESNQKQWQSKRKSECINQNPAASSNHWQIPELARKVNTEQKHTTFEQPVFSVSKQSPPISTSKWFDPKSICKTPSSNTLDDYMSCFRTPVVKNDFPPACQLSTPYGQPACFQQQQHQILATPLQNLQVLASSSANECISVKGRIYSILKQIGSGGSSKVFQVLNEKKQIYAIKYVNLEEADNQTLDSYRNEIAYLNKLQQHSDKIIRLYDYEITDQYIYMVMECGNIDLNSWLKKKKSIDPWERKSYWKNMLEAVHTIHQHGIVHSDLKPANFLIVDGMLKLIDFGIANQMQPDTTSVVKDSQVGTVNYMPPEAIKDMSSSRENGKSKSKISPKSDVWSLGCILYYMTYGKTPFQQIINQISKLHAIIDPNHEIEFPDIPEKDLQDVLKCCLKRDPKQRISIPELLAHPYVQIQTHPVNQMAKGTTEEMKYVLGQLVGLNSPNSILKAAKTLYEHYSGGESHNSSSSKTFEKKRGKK

[5] = tested on: T3, Receptor-type tyrosine-protein kinase FLT3 (Homo sapiens), P36888 [D835Y]; conditions: at 1 µM
T3 sequence (whole entry): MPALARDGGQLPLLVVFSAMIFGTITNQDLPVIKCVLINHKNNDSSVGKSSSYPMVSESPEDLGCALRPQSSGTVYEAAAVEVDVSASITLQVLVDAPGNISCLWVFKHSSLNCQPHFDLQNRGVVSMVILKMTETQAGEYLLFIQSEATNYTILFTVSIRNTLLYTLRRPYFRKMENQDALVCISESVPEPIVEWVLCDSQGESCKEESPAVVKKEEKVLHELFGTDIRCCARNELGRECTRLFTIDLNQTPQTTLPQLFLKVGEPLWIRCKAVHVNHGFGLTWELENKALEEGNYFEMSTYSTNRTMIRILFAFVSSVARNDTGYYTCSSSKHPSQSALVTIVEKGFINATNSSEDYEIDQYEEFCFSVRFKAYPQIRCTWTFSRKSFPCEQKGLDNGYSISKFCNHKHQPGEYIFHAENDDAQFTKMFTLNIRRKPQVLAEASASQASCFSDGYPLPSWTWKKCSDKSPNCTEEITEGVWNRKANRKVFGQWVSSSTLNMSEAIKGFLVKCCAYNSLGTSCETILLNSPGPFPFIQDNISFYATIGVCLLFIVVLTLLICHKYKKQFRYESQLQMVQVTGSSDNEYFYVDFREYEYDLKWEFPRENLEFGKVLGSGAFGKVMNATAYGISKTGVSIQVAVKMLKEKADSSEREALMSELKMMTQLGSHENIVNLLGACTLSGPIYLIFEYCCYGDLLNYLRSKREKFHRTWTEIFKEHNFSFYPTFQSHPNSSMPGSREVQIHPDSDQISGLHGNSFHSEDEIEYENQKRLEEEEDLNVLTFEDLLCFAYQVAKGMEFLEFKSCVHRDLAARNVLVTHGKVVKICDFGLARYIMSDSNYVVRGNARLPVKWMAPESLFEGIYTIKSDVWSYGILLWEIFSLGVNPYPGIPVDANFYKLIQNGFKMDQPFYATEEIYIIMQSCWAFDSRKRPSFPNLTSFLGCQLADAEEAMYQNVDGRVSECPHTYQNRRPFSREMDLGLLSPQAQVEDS

[6] = molecular target: Vascular endothelial growth factor receptor 3 (Homo sapiens) (UniProt P35916); conditions: at 0.1 µM
Vascular endothelial growth factor receptor 3 (Homo sapiens), sequence (P35916 whole entry): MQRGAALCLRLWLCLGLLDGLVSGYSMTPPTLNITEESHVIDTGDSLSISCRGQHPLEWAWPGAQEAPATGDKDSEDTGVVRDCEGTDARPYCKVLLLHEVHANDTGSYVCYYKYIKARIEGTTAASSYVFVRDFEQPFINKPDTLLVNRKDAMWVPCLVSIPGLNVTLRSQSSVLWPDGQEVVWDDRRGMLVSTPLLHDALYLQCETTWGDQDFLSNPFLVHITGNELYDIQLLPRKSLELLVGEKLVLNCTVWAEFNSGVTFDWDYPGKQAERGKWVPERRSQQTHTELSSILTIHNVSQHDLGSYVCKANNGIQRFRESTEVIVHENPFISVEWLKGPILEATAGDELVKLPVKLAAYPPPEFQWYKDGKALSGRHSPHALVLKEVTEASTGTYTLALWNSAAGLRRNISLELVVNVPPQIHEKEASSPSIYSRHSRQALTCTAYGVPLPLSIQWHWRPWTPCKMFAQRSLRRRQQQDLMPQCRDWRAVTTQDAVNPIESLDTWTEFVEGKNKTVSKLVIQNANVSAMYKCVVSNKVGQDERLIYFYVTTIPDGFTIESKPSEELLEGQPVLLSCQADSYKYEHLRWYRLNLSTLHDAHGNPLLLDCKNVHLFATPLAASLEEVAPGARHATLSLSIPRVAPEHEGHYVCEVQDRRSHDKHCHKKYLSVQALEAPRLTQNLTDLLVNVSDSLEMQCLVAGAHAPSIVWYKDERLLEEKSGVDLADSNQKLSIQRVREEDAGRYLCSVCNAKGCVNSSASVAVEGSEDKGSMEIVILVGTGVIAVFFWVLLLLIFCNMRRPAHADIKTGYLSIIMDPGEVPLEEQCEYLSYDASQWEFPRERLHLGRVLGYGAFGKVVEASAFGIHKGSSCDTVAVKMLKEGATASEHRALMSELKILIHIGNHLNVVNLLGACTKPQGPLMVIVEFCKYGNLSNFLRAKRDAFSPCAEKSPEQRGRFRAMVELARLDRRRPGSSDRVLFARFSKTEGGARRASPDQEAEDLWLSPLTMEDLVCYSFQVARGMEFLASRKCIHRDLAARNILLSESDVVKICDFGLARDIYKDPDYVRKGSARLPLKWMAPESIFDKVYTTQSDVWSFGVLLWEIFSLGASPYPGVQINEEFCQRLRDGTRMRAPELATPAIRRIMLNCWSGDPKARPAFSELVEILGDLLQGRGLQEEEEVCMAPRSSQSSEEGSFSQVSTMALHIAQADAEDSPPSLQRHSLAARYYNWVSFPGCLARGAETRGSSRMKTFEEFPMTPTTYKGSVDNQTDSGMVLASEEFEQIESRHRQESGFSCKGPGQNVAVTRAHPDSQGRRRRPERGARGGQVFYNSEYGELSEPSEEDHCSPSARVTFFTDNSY

[7] = molecular target: Vascular endothelial growth factor receptor 3 (Homo sapiens) (UniProt P35916); conditions: at 1 µM
[8] = molecular target: Macrophage colony-stimulating factor 1 receptor (Homo sapiens) (UniProt P07333); conditions: at 0.1 µM
Macrophage colony-stimulating factor 1 receptor (Homo sapiens), sequence (P07333 whole entry): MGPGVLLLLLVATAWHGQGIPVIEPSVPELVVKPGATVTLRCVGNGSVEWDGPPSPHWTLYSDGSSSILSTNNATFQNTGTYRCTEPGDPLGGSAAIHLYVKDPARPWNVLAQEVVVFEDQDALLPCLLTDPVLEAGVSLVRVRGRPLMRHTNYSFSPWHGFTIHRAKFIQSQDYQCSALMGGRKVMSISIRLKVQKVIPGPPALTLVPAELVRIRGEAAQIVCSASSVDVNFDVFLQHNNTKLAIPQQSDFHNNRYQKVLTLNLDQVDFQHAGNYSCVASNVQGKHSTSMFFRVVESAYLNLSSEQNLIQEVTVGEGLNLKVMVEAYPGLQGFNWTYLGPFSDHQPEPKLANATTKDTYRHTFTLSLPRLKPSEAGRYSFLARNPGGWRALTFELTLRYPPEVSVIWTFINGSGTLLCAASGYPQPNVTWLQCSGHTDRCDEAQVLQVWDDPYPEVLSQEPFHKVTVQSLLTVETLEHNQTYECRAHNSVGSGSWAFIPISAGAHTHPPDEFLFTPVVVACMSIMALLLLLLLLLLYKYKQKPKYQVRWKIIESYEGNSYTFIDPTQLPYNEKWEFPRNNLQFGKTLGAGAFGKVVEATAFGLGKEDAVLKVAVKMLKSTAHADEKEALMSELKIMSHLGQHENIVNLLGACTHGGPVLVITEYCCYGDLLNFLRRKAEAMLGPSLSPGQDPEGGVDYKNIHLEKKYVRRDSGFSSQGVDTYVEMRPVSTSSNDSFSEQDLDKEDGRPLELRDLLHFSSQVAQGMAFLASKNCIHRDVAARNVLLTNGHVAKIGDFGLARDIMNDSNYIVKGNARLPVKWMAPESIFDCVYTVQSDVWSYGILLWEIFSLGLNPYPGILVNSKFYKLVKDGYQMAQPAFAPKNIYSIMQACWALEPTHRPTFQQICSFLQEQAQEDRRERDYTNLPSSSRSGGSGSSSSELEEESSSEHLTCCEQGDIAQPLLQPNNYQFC

[9] = molecular target: Macrophage colony-stimulating factor 1 receptor (Homo sapiens) (UniProt P07333); conditions: at 1 µM
[10] = molecular target: Tyrosine-protein kinase Fyn (Homo sapiens) (UniProt P06241); conditions: at 0.1 µM
Tyrosine-protein kinase Fyn (Homo sapiens), sequence (P06241 2-537 limits assumed): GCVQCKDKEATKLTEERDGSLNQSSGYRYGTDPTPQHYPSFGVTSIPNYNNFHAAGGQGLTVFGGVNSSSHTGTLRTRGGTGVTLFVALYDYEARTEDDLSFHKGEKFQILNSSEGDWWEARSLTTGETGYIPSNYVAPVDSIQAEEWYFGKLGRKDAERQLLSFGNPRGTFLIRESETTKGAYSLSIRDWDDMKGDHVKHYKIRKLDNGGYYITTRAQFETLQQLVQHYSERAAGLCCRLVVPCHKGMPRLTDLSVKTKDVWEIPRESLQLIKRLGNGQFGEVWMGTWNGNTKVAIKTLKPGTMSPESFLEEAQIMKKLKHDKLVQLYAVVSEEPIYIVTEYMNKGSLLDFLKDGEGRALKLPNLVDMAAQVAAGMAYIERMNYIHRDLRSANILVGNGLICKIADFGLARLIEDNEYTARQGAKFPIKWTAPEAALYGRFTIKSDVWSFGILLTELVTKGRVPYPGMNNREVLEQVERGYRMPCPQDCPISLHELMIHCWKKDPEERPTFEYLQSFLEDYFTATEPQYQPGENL

| Compound | inhibition [1] | inhibition [2] | inhibition [3] | inhibition [4] | inhibition [5] | inhibition [6] | inhibition [7] | inhibition [8] | inhibition [9] | inhibition [10] |
| --- | --- | --- | --- | --- | --- | --- | --- | --- | --- | --- |
| Cc1cc(-c2ccccn2)cc(C)c1/C=C/c1cncc(-c2nn[nH]n2)c1 | 5.99% | 5.02% | 5.56% | 11.3% | 12% | 9.28% | 14.4% | 1.45% | 12.3% | 4.53% |
| c1ccc(Nc2ncc(-c3ccccc3)o2)cc1 | 10.2% | 5.96% | 5.42% | 18.1% | 9.89% | 3.79% | 11.7% | 3.76% | 22.9% | 3.46% |
| O=C(Nc1ccc(Oc2ccc3[nH]c(NC(=O)c4ccco4)nc3c2)cc1)Nc1cc(C(F)(F)F)ccc1F | 6.87% | 0.92% | 1.34% | -0.11% | 30.6% | -7.79% | 38.1% | 15.4% | 72.8% | -1.01% |
| Cc1ccc2c(-c3ccnc(Nc4ccc5c(c4)OCCO5)n3)c(-c3ccc(C(F)(F)F)cc3)nn2n1 | 1.95% | -2.52% | 2.75% | 4.62% | -0.37% | -1.78% | 2.51% | -1.16% | 14.6% | 1.42% |
| COc1cccc(-n2ncc3c(N/N=C/c4ccc(C)cc4)ncnc32)c1 | 9.51% | 7.38% | 14.2% | 18.3% | 10.3% | 3.28% | 4.5% | 4.53% | 12.9% | 5.39% |
| COC(=O)c1ccc2c(c1)C(=Cc1cc(Br)c(O)c(Br)c1)C(=O)N2 | 11.3% | 5.7% | 17.4% | 13.3% | 4.72% | 1.46% | 9.65% | 2.87% | 16.5% | 5.27% |
| NS(=O)(=O)c1ccc(NC=C2C(=O)Nc3ccc4ncsc4c32)cc1 | 32% | 4.42% | 6.99% | 52.1% | 87.5% | 63.9% | 102% | 47.5% | 85.5% | 5.49% |
| Nc1nccc(-c2c(-c3ccc(F)cc3)ncn2CCCN2CCOCC2)n1 | 15.2% | 2.14% | 4.49% | 10.5% | -6.25% | 15.4% | 17% | 2.72% | 1.51% | 0.86% |
| O=S(=O)(CCOCc1ccc(-c2ccc3ncnc(Nc4ccc(OCc5cccc(F)c5)c(Cl)c4)c3c2)o1)c1ccccc1 | 0.79% | 2.52% | 2.68% | 6.45% | -7.19% | 5.04% | 14% | -1.86% | 7.49% | 2.16% |
| COC(=O)Nc1nc2cc(Oc3ccc(NC(=O)Nc4cccc(Br)c4)cc3)ccc2[nH]1 | 15.4% | 6.02% | 2.36% | 5.37% | 5.43% | 3.16% | 11.9% | 19.9% | 43.2% | 3.15% |
| CC(C)c1ccc(Nc2nccc(-c3cnn4ncccc34)n2)cc1 | 11% | 2.9% | 4.81% | 5.54% | 23.1% | 0.79% | 9.77% | 23% | 72.1% | 1.04% |
| NS(=O)(=O)c1cccc(Nc2cc(-c3ccc(F)cc3)n[nH]2)c1 | 9.48% | 3.38% | 3.33% | 5.88% | 13.9% | -0.78% | 2.02% | 3.25% | 16.6% | 1.7% |
| CCOc1nccc2c1nc(-c1nonc1N)n2CC | 11.4% | 5.12% | 5.25% | 7.47% | -1.34% | 12.8% | 19.3% | 0.65% | 2.68% | 0.3% |
| COc1ccc2ncnc(Nc3ccc(OCc4ccccc4)cc3)c2c1 | 4.48% | 2.95% | 0.42% | 2.89% | 8.02% | -0.47% | 0.28% | 3.05% | 3.66% | 2.39% |
